Source: PubChem BioAssay (several laboratories)
Hsp70 activator – Hsp70 transcriptional activation, primary screen; activation, % at 10 µM; AID 1203; HeLa Hsp70 promoter luciferase reporter, luminescence; scaled: vehicle 0, proteasome-inhibitor control 100%; hit rate 0.04% among 200,000;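 active means activation above the mean across all tested compounds plus 3 SD, cutoff set per campaign, cut at about 5.5% in these data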
GAA850 FXN act – activators of GAA850 frataxin (FXN) promoter | HEK293 lucGAA850 FXN promoter luciferase reporter, 24 h; percent of 10 µM SAHA response | activation, % at 6 µM | hit rate 0.56% among 360,000;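 active means activation above the average of all compounds screened plus 3 SD, cutoff fixed separately per campaign, cut at about 7.5% in these data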
GalR3 antagonist – human GalR3 antagonism. HEK293 GalR3-CNG cAMP membrane potential fluorescence; galR3 body fused to GalR1 C-terminus. inhibition, % at 3 µM. hit rate 0.44% among 360,000. O60755;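 active means inhibition above the screen-wide average plus 3 SD, cut at about 13% in these data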;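 further: forskolin and galanin both at EC90 stimulate the cells; cAMP rise reported by CNG channel membrane potential dye signal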
Target sequence (O60755 1-299 limits assumed): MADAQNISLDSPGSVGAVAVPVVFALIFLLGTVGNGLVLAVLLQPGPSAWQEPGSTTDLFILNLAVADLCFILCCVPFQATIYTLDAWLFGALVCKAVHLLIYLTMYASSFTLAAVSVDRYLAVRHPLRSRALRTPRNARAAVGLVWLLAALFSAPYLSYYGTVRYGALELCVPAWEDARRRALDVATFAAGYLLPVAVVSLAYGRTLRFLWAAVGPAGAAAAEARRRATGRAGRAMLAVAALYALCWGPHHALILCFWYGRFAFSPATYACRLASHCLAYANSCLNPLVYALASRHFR
HIF activator – HIF pathway transcriptional activation. activation, % at 7.5 µM (by protocol). hit rate 0.32% among 300,000. U2OS HRE-luciferase reporter, luminescence; normalized: DMSO 0%, desferrioxamine 100%. AID 1910;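 active means mean activation of at least 10% of the iron chelator positive control signal, with at least half of replicates also reaching 10%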
SMARCA2 act – SMARCA2 function activation, primary screen. MG213 cells, MMTV-luciferase reporter, dexamethasone, overnight. activation, % at 9.1 µM. hit rate 1% among 370,000. AID 652017; in the data active means activation above about 7.8%
GAA30 counter – counter-screen for GAA850 frataxin promoter activators: GAA30 promoter activation; activation, % at 6 µM; hit rate 66% among 1,900; HEK293 lucGAA30 FXN promoter luciferase, 24 h; DMSO = 0%, 5 µM ipriflavone = 100%; shares compounds with GAA850 FXN act;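 active means mean activation above the mean of solvent-only control wells plus 3 SD, cut at about 22% in these data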;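 further: counterscreen of GAA850 promoter hits where activity marks nonselective or luminescence artifacts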
FXN GAA850 conf – confirmation of GAA850 frataxin (FXN) promoter activators; activation, % at 6 µM; shares compounds with GAA850 FXN act; hit rate 86% among 1,900; HEK293 lucGAA850 FXN promoter luciferase reporter, 24 h; 100% = activation by SAHA;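 active means mean activation above a set limit taken from the primary screen, cut at about 8% in these data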
A number is an active result. Shown are actives, neighbours in structure and some others; about 2.2% of the full set was active somewhere.

For COC(=O)C1=C(C)N(Cc2ccc(C(F)(F)F)cc2)C(=NCc2ccccc2)NC1c1cccc(Cl)c1 (stereo not given) the results were GalR3 antagonist inactive and SMARCA2 act inactive.
Screening CCOC(=O)CN1C(=O)S/C(=C/C=C/c2ccc(N(C)C)cc2)C1=O returned Hsp70 activator inactive, GAA850 FXN act 8.0, GalR3 antagonist inactive, HIF activator inactive, SMARCA2 act inactive, GAA30 counter 77.6 and FXN GAA850 conf 33.8.
`COc1cc(-n2c(C)nc3cc(C(=O)N4CCN(C(C)=O)CC4)ccc32)cc(OC)c1OC` gave SMARCA2 act inactive.
For CCS(=O)(=O)Nc1cc(-c2nc3cccnc3s2)ccc1C the results were Hsp70 activator inactive, GAA850 FXN act 7.9, HIF activator inactive, SMARCA2 act inactive, GAA30 counter 116.5 and FXN GAA850 conf 34.5.
CC(CCc1ccccc1)NC(=O)COC(=O)c1cccn1C (stereo not given) was read as GAA850 FXN act inactive, GalR3 antagonist inactive and SMARCA2 act inactive.
O=S(=O)(c1ccccc1F)n1c(CN2CCOCC2)nc2ccccc21 was read as SMARCA2 act inactive.
Screening Cc1ccc(-c2noc(-c3ccccc3F)n2)cc1 returned Hsp70 activator inactive, GAA850 FXN act 8.1, GalR3 antagonist inactive, HIF activator inactive, SMARCA2 act inactive, GAA30 counter 135 and FXN GAA850 conf 45.
`CCOC(=O)c1sc(Nc2ccccc2Cl)nc1C` gave GAA850 FXN act 9.9, GalR3 antagonist inactive, HIF activator inactive, SMARCA2 act inactive, GAA30 counter 102.5 and FXN GAA850 conf 39.8.
Cc1ccc2nc(-c3ccc(NS(=O)(=O)c4ccc(F)c(F)c4)cc3)sc2c1 was read as Hsp70 activator inactive, GAA850 FXN act 10.2, GalR3 antagonist inactive, HIF activator inactive, SMARCA2 act inactive, GAA30 counter 108.3 and FXN GAA850 conf 35.1.
Screening COC(=O)[C@]12C[C@H](CC(=O)NCCCN3CCCC3=O)C(=O)N(CCc3ccc(OC)c(OC)c3)C1=C[C@H](C(C)(C)C)O[C@@H]2C returned SMARCA2 act inactive.
Screening COC(=O)[C@@]1(C)[C@H]2C(=O)N(Cc3ccccc3)C(=O)[C@H]2[C@H]2CN=C(SCc3ccc(Cl)cc3)N21 returned GAA850 FXN act 15, GalR3 antagonist inactive, SMARCA2 act inactive, GAA30 counter 30 and FXN GAA850 conf 11.
For CC(C)NC(=O)N[C@@H]1C[C@@H]2O[C@@H](CO)CC[C@@H]2O[C@@H]1CCc1ccc(-c2ccc(F)cc2)cc1 the results were SMARCA2 act inactive.
`Cn1c(SCc2ccc(C(C)(C)C)cc2)nnc1-c1ccco1` gave SMARCA2 act inactive.
`N#CCC[C@H]1CC[C@]2(CCCN(C(=O)c3ccccc3)C2)O1` gave SMARCA2 act inactive.
`COC(=O)c1cc(-c2ccc(Cl)s2)c(=O)n2c1CCC2` gave SMARCA2 act inactive.
`COc1cc(NC(=O)C2CCN(c3nnc(-n4cccc4)s3)CC2)cc(OC)c1` gave SMARCA2 act inactive.
Screening CCCCn1cnc2c(SCc3ccccc3F)nc(N)nc21 returned GAA850 FXN act 8.3, GalR3 antagonist inactive, SMARCA2 act inactive, GAA30 counter 57 and FXN GAA850 conf 25.
`CCCCS/C(N)=N/N=C/c1ccccc1O` gave Hsp70 activator inactive, GAA850 FXN act 7.7, GalR3 antagonist inactive, HIF activator inactive, SMARCA2 act inactive, GAA30 counter 110 and FXN GAA850 conf 28.
CC(=O)Nc1ccc(C(/C=C/c2ccccc2)Cc2ccccc2)cc1 (stereo not given) was read as SMARCA2 act inactive.
Screening Cc1n[nH]c(C)c1S(=O)(=O)N(CC(=O)NC1CCCC1)c1ccc(C(C)C)cc1 returned Hsp70 activator inactive, GAA850 FXN act 8.2, GalR3 antagonist inactive, SMARCA2 act inactive, GAA30 counter inactive and FXN GAA850 conf 9.5.
